Shown are actives, neighbours in structure and some others; about 2.2% of the full set was active somewhere.
aSyn rescue – rescues yeast growth from alpha-synuclein toxicity. actives 0.14% (n = 370,000). Yeast expressing alpha-synuclein, growth rescue, BacTiter-Glo, 24 h. Potency, µM (top dose mostly 46.1 µM), without a hit: at the top dose growth rescue (activation), most hits filed as activators; note: % of control where 0% means no effect; nearly all actives have a fitted effect of over 65% in size
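Readout is rescue of growth in alpha-synuclein-expressing yeast, so inhibitors of toxicity appear as activators. Growth after 24 hr at 30 deg C in galactose medium is quantified by luminescence.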
FUS suppressor – suppressors of FUS proteinopathy in yeast; Potency, µM (series often up to 76.6 µM), actives largely listed as activators; S. cerevisiae FUS-expressing, growth rescue, OD600, 24 h; actives 0.24% (n = 390,000);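 note: plate controls were DMSO vehicle for no effect and reference control for full effect; nearly all actives have a fitted effect of over 55% in size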
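Yeast expressing FUS under galactose induction, OD 0.005 in 2% galactose medium; compounds in a dilution series, 24 h at 30C. Growth rescue by absorbance at 600 nm; CP55940 positive control, DMSO negative.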
Abeta yeast res – restores growth of yeast expressing A-beta42 peptide | yeast expressing A-beta42, growth rescue, OD600, 48 h; response scale: 0% DMSO, 100% iron-clioquinol control | Potency, µM (series often up to 46.1 µM), usual class: activators | actives 0.063% (n = 410,000) | AID 1347071; note: nearly all actives have a fitted effect of over 55% in size
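Yeast A-beta toxicity model in growth medium with pinned compounds, 48 h at 30 C; growth read as absorbance at 600 nm. Normalized to FeCl3/clioquinol equimolar mix (positive) and DMSO (negative).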
Mito fusion act – inhibitors of mitochondrial division or activators of mitochondrial fusion; Potency, µM (titrated, usually from 46.1 µM), for inactives: at the top dose growth rescue (activation), usual class: activators; actives 0.23% (n = 320,000); S. cerevisiae fusion-defective mutant growth rescue, CellTiterGlo 48 h; note: % of control where 0% means no effect; nearly all actives have a fitted effect of over 45% in size
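Temperature-sensitive fusion-defective S. cerevisiae (e.g. fzo1-1, mgm1-5) were grown with compound in YPEG medium (3% ethanol, 3% glycerol) for 48 hours at 37C. Growth rescue was measured as viability by CellTiterGlo luminescence after 10 minutes at ambient.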
TDP-43 yeast inh – TDP-43 toxicity inhibition in yeast | TDP-43 expressing yeast growth rescue, BacTiter-Glo, 24 h | Potency, µM (doses to about 46.1 µM), inactives show top-dose growth rescue (activation), most hits filed as activators | actives 1.8% (n = 410,000); note: % of control where 0% means no effect; nearly all actives have a fitted effect of over 50% in size
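In this qHTS, compounds that restore growth of yeast expressing TDP-43 appear as activators. Cells (OD600=0.02, galactose medium, raffinose-pregrown) are incubated with compound 24 hr at 30 deg C and growth is quantified by BacTiter-Glo.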
Active calls of the source: *; [ ] = dose if it differs, or a comment. Calls come from the whole dose curve; as a rule, active = well fitted curve in the direction sought with a large enough effect; inconclusive = small, poorly fitted or top-dose-only effect, or another doubt; inactive = no such curve, though single readings can be large; an effect the other way counts as inactive or inconclusive. Potency is the fitted concentration of half-maximal effect.

Screening Cc1cccc(OCC(=O)Nc2c(C(=O)N3CCN(c4ccccc4)CC3)oc3ccccc23)c1 returned FUS suppressor inactive, Abeta yeast res inactive and TDP-43 yeast inh 22.0%.
CC(=O)n1c2c(c3ccccc31)OC(N)=C(C#N)C2c1ccc(C(C)C)cc1 (stereo unspecified) was read as aSyn rescue 20µM*, FUS suppressor inactive, Abeta yeast res inactive, Mito fusion act 4.2% and TDP-43 yeast inh 0.8%.
Screening O=C(CSc1nc(Nc2ccccc2)c2ccccc2n1)c1ccc(Cl)cc1 returned FUS suppressor inactive, Abeta yeast res inactive and TDP-43 yeast inh 19.2%.
COc1ccccc1NC(=S)NC(=O)C1CC1 was read as aSyn rescue -11.7%, Abeta yeast res inactive, Mito fusion act -4.7% and TDP-43 yeast inh inconclusive.
Cc1ccc(CCNc2ncnc3onc(-c4ccc(Cl)cc4)c23)cc1 was read as FUS suppressor inactive, Abeta yeast res inactive and TDP-43 yeast inh 20.7%.
Cn1nnnc1Sc1ncnc2scc(-c3ccc(Br)cc3)c12 was read as FUS suppressor inactive and Abeta yeast res inactive.
CCc1cccc(C)c1NC(=O)C1CCN(c2nnc(C)c3c(C)n(-c4ccccc4)nc23)CC1 was read as FUS suppressor inactive, Abeta yeast res inactive and TDP-43 yeast inh 17.2%.
COc1cccc(CNC(=O)COCc2cc(-c3ccc4c(c3)OCO4)on2)c1 was read as FUS suppressor inactive, Abeta yeast res inactive and TDP-43 yeast inh 35.5µM*.
For COc1ccccc1Nc1nc(Cl)nc(NC(C)(C)C)n1 the results were aSyn rescue 0.0%, FUS suppressor inactive, Abeta yeast res inactive, Mito fusion act 5.8% and TDP-43 yeast inh 22.4µM*.
`CC1(c2ccc(Cl)cc2)CC(C)(C)N(C(=O)c2ccccc2)c2ccccc21` (stereo unspecified) gave FUS suppressor inactive, Abeta yeast res inactive and TDP-43 yeast inh -8.7%.
Cc1cccc(CCNc2ncnc3onc(-c4ccc(Cl)cc4)c23)c1 was read as FUS suppressor inactive, Abeta yeast res inactive and TDP-43 yeast inh 35.5µM*.
Screening COc1ccc(-c2csc(Nc3ccc(C)cn3)n2)cc1 returned aSyn rescue -31.9%, FUS suppressor inactive, Abeta yeast res inactive, Mito fusion act 4.2% and TDP-43 yeast inh 12.6µM*.
For CC(=O)OCC(=O)Nc1ccc(N=Nc2ccccc2)cc1 the results were aSyn rescue -15.4%, FUS suppressor inactive, Abeta yeast res inactive, Mito fusion act 7.0% and TDP-43 yeast inh 11.2µM*.
O=C(O)c1cc(-c2ccc(C(F)(F)F)cc2)nc2n[nH]c(-c3ccccc3)c12 was read as FUS suppressor inactive, Abeta yeast res inactive and TDP-43 yeast inh 28.6%.
O=c1nc2c(O)cccn2c2c1c(=O)[nH]c1ccccc12 was read as aSyn rescue -5.3%, FUS suppressor inactive, Abeta yeast res inactive, Mito fusion act -3.0% and TDP-43 yeast inh 5.4%.
Screening CC1CN(C(=O)c2ccccc2OCc2ccc(Cl)cc2Cl)CC(C)O1 (stereo unspecified) returned aSyn rescue 8.8%, FUS suppressor inactive, Abeta yeast res inactive, Mito fusion act 26.5% and TDP-43 yeast inh 28.2µM*.
Screening COc1cccc(/C=C2\SC(=S)N(CCCC(=O)N(CCO)c3ccccc3)C2=O)c1 returned aSyn rescue inconclusive, FUS suppressor inconclusive, Abeta yeast res inactive, Mito fusion act -7.0% and TDP-43 yeast inh 22.4µM*.
COc1cccc(-c2cnc3c(NC(C)=O)cc(-c4ccccc4OC)cn23)c1 was read as aSyn rescue 6.3%, FUS suppressor inactive, Abeta yeast res inactive and TDP-43 yeast inh 20µM*.
Cc1ccccc1C(=O)Nc1nnc(-c2ccc(F)cc2)o1 was read as aSyn rescue 17.8µM*, FUS suppressor inactive, Abeta yeast res 22.4µM*, Mito fusion act 10.3% and TDP-43 yeast inh inconclusive.
Screening O=C(CCc1ccccc1)N[C@H]1C(=O)CCC[C@]12C(=O)N(Cc1ccccc1)c1ccccc12 returned FUS suppressor inactive.
`Cc1ccc(C)c(N2CCN(S(=O)(=O)c3c(C)noc3C)CC2)c1` gave aSyn rescue -8.8%, FUS suppressor inactive, Abeta yeast res inactive, Mito fusion act inconclusive and TDP-43 yeast inh -2.8%.
C=CCc1c(C)nc2nc(SCC(=O)Nc3ccc(C)c(C)c3)nn2c1C was read as FUS suppressor inactive, Abeta yeast res inactive and TDP-43 yeast inh 28.9%.
`CC(=O)Nc1cc(-c2ccccc2F)cn2c(-c3ccccc3)cnc12` gave aSyn rescue 4.7%, FUS suppressor inactive, Abeta yeast res inactive and TDP-43 yeast inh 20µM*.
CC1CCN(c2cc(N)c(Cl)cc2[N+](=O)[O-])CC1 was read as aSyn rescue inconclusive, FUS suppressor inactive, Abeta yeast res inactive, Mito fusion act -8.5% and TDP-43 yeast inh 17.8µM*.
Screening COc1ccc(C)cc1NC(=O)C(Sc1nnc(-c2ccncc2)n1-c1ccc(Cl)cc1)c1ccccc1 (stereo unspecified) returned aSyn rescue 6.7%, FUS suppressor 22.4µM*, Abeta yeast res inactive, Mito fusion act 14.0% and TDP-43 yeast inh -1.1%.
CCCSc1ncc(Cl)c(C(=O)N2CCN(c3ccc(OC)cc3)CC2)n1 was read as FUS suppressor inconclusive, Abeta yeast res inactive and TDP-43 yeast inh inconclusive.
`COC(=O)[C@@]12CCCCN1[C@H](c1ccc(SC3CCCCC3)c(OC)c1)[C@@H]1C(=O)N(C)C(=O)[C@@H]12` gave aSyn rescue inconclusive, FUS suppressor inactive, Abeta yeast res inactive, Mito fusion act 12.6% and TDP-43 yeast inh 20.3%.
For Cc1ccc(C)c(NS(=O)(=O)c2ccc(-c3cnc(C4CC4)o3)cc2)c1 the results were aSyn rescue inconclusive, FUS suppressor inconclusive, Mito fusion act -0.2% and TDP-43 yeast inh 31.6µM*.
`Cc1ccc(Sc2c([N+](=O)[O-])c(=O)n(C)c3ccccc23)cc1` gave aSyn rescue 3.1%, FUS suppressor inactive, Abeta yeast res inactive, Mito fusion act 0.7% and TDP-43 yeast inh 0.0%.
For CO/N=C(\c1nonc1N)N1CCN(c2ccc(Cl)cc2[N+](=O)[O-])CC1 the results were aSyn rescue 3.5%, FUS suppressor inactive, Abeta yeast res inactive, Mito fusion act 1.6% and TDP-43 yeast inh 14.1µM*.
Screening CCS(=O)(=O)c1ncc(Cl)c(C(=O)N2CCN(c3ccc(OC)cc3)CC2)n1 returned FUS suppressor inactive, Abeta yeast res inactive and TDP-43 yeast inh 12.6µM*.

Compound activity: PubChem, National Center for Advancing Translational Sciences (NCATS)
